In PubChem BioAssay:
Unmarked numbers belong to inactive results. Active and inactive are the calls of the source. Rule as the data show it, unless noted: active = inhibition above about 28%; inactive = the rest.

Assays:
[1] = StAR promoter reporter inhibitors, counter-screen for LRH-1 inverse agonist project, cell-based, luminescence, high throughput (AID 651611); conditions: StAR promoter luciferase reporter counterscreen, at 3.6 µM, stronger effect = higher value
[2] = molecular target: Nuclear receptor subfamily 5 group A member 2 (Homo sapiens) (UniProt O00482); test: LRH-1 (NR5A2) inverse agonists, retest, confirmation, cell-based, luminescence (AID 651613; in the data active = inhibition above about 42%;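 also: HEK293T cells co-transfected with LRH-1 and StAR promoter luciferase reporter; 0% = vehicle wells and 100% = parental cells lacking receptor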); conditions: cell-based LRH-1 luciferase reporter, inverse agonism; at 3.6 µM; stronger effect = higher value
[3] = molecular target: Steroidogenic factor 1 (Homo sapiens) (UniProt Q13285); test: SF1 (NR5A1) inverse agonists, counter-screen for LRH-1 inverse agonist project, cell-based, luminescence, high throughput (AID 651614; in the data active = inhibition above about 44%;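 also: cells cotransfected with StAR promoter reporter and SF1 expression vector; 0% = vehicle on cells with receptor and 100% = vehicle on cells lacking receptor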); conditions: cell-based SF1 luciferase reporter, at 3.6 µM, stronger effect = higher value
[4] = VP16 transactivation reporter inhibitors, counter-screen for LRH-1 inverse agonist project, cell-based, luminescence, high throughput (AID 651615; in the data active = inhibition above about 33%); conditions: Gal4-VP16 luciferase reporter cells, at 3.6 µM, stronger effect = higher value
[5] = system: transactivating tegument protein VP16 (Human herpesvirus 1); test: VP16 transactivation reporter inhibitors, counter-screen for SRC2 inhibitor project, cell-based, luminescence, single concentration (AID 652007; in the data active = inhibition above about 36%); conditions: cell-based VP16 transactivation luciferase reporter, at 8.9 µM, stronger effect = higher value
[6] = molecular target: Nuclear receptor coactivator 2 (Homo sapiens) (UniProt Q15596); test: SRC2 coactivator transcriptional activity inhibitors, confirmation, cell-based, luminescence, HEK293, triplicate (AID 652008;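 active = mean inhibition above 46.5%, the solvent-only control mean plus 3 SD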;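 also: 0% = DMSO-treated cells and 100% = Gossypol at 36 µM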); conditions: HEK293 GAL4-SRC2 luciferase reporter, at 8.9 µM, stronger effect = higher value
Sequence of Nuclear receptor coactivator 2 (Homo sapiens) (Q15596 whole entry, looked up, the tested form may be a part): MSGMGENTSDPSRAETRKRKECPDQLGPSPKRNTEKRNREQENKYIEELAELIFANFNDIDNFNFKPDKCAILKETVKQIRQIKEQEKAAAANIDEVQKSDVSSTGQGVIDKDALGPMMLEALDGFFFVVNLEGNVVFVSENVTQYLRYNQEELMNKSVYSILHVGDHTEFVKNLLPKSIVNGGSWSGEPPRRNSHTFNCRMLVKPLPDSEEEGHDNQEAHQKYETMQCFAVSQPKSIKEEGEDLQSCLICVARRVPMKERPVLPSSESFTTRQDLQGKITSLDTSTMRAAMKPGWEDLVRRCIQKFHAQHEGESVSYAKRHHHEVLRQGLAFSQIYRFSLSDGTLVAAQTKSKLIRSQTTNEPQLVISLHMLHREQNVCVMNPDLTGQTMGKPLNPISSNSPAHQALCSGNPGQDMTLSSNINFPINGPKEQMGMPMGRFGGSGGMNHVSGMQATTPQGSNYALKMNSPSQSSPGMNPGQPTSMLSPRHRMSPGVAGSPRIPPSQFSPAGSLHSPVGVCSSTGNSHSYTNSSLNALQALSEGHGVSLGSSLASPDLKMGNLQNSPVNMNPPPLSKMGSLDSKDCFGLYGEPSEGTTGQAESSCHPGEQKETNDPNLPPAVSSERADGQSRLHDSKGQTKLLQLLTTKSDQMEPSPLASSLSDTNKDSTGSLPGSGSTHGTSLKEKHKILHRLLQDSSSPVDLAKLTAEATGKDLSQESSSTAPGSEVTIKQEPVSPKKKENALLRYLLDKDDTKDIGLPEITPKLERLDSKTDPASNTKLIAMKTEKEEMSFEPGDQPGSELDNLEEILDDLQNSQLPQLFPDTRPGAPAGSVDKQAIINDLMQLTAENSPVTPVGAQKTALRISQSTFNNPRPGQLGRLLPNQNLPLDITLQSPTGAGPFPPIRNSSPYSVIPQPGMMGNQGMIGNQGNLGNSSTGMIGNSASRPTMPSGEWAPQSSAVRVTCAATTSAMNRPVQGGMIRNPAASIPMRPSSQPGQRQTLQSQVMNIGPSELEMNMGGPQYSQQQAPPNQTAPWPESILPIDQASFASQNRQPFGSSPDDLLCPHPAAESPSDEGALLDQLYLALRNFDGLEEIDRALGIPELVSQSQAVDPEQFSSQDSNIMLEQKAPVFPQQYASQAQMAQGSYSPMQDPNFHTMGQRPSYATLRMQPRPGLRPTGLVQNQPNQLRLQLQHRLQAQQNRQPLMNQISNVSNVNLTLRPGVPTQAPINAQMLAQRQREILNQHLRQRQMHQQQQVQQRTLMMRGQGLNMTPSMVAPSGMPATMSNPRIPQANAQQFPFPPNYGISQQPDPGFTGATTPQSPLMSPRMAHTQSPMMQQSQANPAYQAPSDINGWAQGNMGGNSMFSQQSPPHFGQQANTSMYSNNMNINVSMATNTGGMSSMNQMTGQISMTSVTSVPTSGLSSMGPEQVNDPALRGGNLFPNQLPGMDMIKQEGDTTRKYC

Sequence of Nuclear receptor subfamily 5 group A member 2 (Homo sapiens) (O00482 whole entry, looked up): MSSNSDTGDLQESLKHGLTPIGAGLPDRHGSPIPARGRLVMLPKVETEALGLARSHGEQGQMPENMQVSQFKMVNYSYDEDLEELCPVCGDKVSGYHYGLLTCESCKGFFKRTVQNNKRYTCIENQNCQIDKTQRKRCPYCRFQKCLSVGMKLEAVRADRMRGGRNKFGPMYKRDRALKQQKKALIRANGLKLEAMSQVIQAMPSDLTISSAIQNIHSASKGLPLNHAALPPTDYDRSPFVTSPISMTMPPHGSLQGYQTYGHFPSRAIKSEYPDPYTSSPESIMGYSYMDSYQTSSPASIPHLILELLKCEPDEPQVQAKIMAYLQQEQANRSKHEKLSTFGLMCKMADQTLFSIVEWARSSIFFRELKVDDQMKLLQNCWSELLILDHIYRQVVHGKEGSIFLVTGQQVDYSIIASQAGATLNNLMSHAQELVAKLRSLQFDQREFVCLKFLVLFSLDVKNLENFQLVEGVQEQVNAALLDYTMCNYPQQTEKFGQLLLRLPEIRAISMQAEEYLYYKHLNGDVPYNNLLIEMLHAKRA
Sequence of Steroidogenic factor 1 (Homo sapiens) (Q13285 whole entry, looked up, the tested form may be a part): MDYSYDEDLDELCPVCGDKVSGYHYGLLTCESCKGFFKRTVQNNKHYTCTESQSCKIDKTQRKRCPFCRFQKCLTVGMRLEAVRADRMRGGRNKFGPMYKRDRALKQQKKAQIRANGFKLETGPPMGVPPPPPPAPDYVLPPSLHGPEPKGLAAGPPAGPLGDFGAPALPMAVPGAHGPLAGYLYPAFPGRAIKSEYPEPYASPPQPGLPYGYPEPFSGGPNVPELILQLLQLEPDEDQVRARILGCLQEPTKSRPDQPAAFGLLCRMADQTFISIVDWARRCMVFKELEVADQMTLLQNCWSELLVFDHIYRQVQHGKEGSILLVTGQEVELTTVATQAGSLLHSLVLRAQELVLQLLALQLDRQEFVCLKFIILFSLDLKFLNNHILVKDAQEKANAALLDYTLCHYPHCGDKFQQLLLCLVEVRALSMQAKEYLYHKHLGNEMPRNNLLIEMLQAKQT

With `C/C(=N\NC(N)=S)c1ccc(-n2ccnc2)cc1` the inhibition [1] was 10.1%, the inhibition [2] was 60.5% (active) and the inhibition [3] was 53.4% (active). The inhibition [4] was -13.1%.

With `Nc1nc2ccccc2n1/N=C/c1ccc([N+](=O)[O-])s1` the inhibition [1] was -0.84%, the inhibition [2] was 61.2% (active) and the inhibition [3] was 65.1% (active). The inhibition [4] was -3.2%.

In the case of `COc1cccc(-c2cnc3c(NC=O)cc(-c4ccc(S(C)(=O)=O)cc4)cn23)c1`, the inhibition [1] is reported as 30.2% (active), the inhibition [2] is reported as 61.5% (active) and the inhibition [3] is reported as 52.4% (active). It also gave an inhibition [4] of -0.78%.

In the case of `COc1ccc(NC(=O)COc2ccc(N(C)S(=O)(=O)c3ccc(Cl)cc3)cc2)cc1OC`, the inhibition [1] is reported as 18.5%, the inhibition [2] is reported as 67.1% (active) and the inhibition [3] is reported as 51.7% (active). For the same compound, the inhibition [4] was 51.1% (active).

With `COc1ccc(-c2cc(C(F)F)n3ncc(C(=O)N4CCc5ccccc5C4)c3n2)cc1` the inhibition [1] was 17.2%, the inhibition [2] was 58.3% (active) and the inhibition [3] was 56.7% (active). It also gave an inhibition [4] of -2.06%.

With `COc1ccc(OC)c(/C=N/N=C2\SCC(=O)N2Cc2ccco2)c1` the inhibition [1] was 10.7%, the inhibition [2] was 57.4% (active) and the inhibition [3] was 45.7% (active). For the same compound, the inhibition [4] was 5.2%.

In the case of `COc1ccc2nc(N3CCN(C(=O)c4ccc([N+](=O)[O-])o4)CC3)sc2c1`, the inhibition [1] is reported as 0.52%, the inhibition [2] is reported as 64.3% (active) and the inhibition [3] is reported as 61.8% (active). It also gave an inhibition [4] of -44.3%.

In the case of `Cc1c(Cl)cccc1NC(=O)CSc1nc2ncc(Cl)cc2[nH]1`, the inhibition [1] is reported as 18.2%, the inhibition [2] is reported as 69% (active) and the inhibition [3] is reported as 58% (active). It also gave an inhibition [4] of 1.96%.

In the case of `CCN(CC)c1nc(C)c(C(C)=O)cc1C#N`, the inhibition [1] is reported as 1.34%, the inhibition [2] is reported as 32.7% and the inhibition [3] is reported as 57% (active). It also gave an inhibition [4] of 12%.

For `O=C(Nc1ccc(N2CCN(C(=O)c3ccc(Cl)cc3)CC2)cc1)c1ccc([N+](=O)[O-])o1`, the inhibition [1] was 24.9%, the inhibition [2] was 51.9% (active) and the inhibition [3] was 66.2% (active). The inhibition [4] was 1.04%.

With `CCc1cc(=O)oc2c(C)c(OCC(=O)NCCCN3CCCC3=O)ccc12` the inhibition [1] was 8.43%, the inhibition [2] was 52.1% (active) and the inhibition [3] was 48.4% (active). It also gave an inhibition [4] of -11.3%.

With `CC(=O)Nc1ccc(NC(=O)CSc2nc3nc(-c4cccs4)cc(C(F)(F)F)c3c(=O)[nH]2)cc1` the inhibition [1] was 8.21%, the inhibition [2] was 54.2% (active) and the inhibition [3] was 49.2% (active). The inhibition [4] was -4.54%.

In the case of `Cc1nnsc1C(=O)NC1CCCc2c1cnn2-c1ccc(F)cc1F` (stereo not drawn), the inhibition [1] is reported as 19.6%, the inhibition [2] is reported as 59.4% (active) and the inhibition [3] is reported as 55.4% (active). For the same compound, the inhibition [4] was 55.9% (active).

`Cc1ccccc1N=C1NC(=O)/C(=C/c2cccnc2)S1` gave an inhibition [1] of 13.1%, an inhibition [2] of 39.8% and an inhibition [3] of 40.2%. The inhibition [4] was 8.55%.

In the case of `COc1cc(CSc2nnnn2-c2ccc(C)cc2)cc(OC)c1OC`, the inhibition [1] is reported as 24.4%, the inhibition [2] is reported as 53.3% (active) and the inhibition [3] is reported as 61.1% (active). The inhibition [4] was 44.8% (active).

In the case of `Cc1onc(-c2c(F)cccc2Cl)c1C(=O)O/N=C(\N)c1ccc([N+](=O)[O-])o1`, the inhibition [1] is reported as 11.6%, the inhibition [2] is reported as 70.9% (active) and the inhibition [3] is reported as 60.4% (active). The inhibition [4] was -7.18%.

For `NC(=S)N/N=C/c1ccc(-c2ccc([N+](=O)[O-])cc2)o1`, the inhibition [1] was -7.04%, the inhibition [2] was 52.5% (active) and the inhibition [3] was 44.5% (active). The inhibition [4] was 13.5%.

Compound `COc1c(/C=N/NC(N)=S)c(C)nn1-c1ccccc1` has an inhibition [1] of 1.43%, an inhibition [2] of 39.5% and an inhibition [3] of 27.9%. It also gave an inhibition [4] of -8.71%.

For `Cc1scc(C(=O)N/N=C/c2ccc([N+](=O)[O-])o2)c1C`, the inhibition [1] was 42.8% (active), the inhibition [2] was 76.3% (active) and the inhibition [3] was 73.5% (active). The inhibition [4] was 25.1%, the inhibition [5] was 62.4% (active) and the inhibition [6] was 68% (active).

For `COc1cccc(-c2cnc3c(NC(C)=O)cc(-c4ccc(S(C)(=O)=O)cc4)cn23)c1`, the inhibition [1] was 15.6%, the inhibition [2] was 53.3% (active) and the inhibition [3] was 41.6%. The inhibition [4] was -13.3%.

In the case of `CC(=O)Oc1ccc2oc(=O)c3c(c2c1)CCCN3C(=O)CN1CCN(c2ncccn2)CC1`, the inhibition [1] is reported as 12.8%, the inhibition [2] is reported as 58% (active) and the inhibition [3] is reported as 66.4% (active). For the same compound, the inhibition [4] was -13.8%.

For `CCC1(C)OC(=O)N2CCc3c(C)[nH]c4c(C)ccc(c34)C21C` (stereo not drawn), the inhibition [1] was 8.96%, the inhibition [2] was 41.6% (active) and the inhibition [3] was 44.9% (active). The inhibition [4] was 12.7%.

For `COc1ccc(NS(=O)(=O)c2ccc(-c3coc(C)n3)cc2)cc1OC`, the inhibition [1] was 15.6%, the inhibition [2] was 65.6% (active) and the inhibition [3] was 64.7% (active). The inhibition [4] was 51.4% (active).

With `O=C(Nc1cccc(S(=O)(=O)Nc2ccc(Cl)cc2)c1)c1ccc(Cl)nc1` the inhibition [1] was 41.3% (active), the inhibition [2] was 65% (active) and the inhibition [3] was 63.3% (active). The inhibition [4] was 56.9% (active).
